Laboratory results published in the supplement of paper PMC6555819.

What follows are sequences tested on PPARa:RXRa (NR concentration 270 nM, RXRa partner concentration 90 nM) (assay: PBM binding z-score (relative to random genomic background probes); higher = stronger binding; sequences stand for … in GC…GCGATTGACAGCGTAGAATGAAGG).
How it was run: (§1)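 Regression normalization was applied to scanned fluorescence from custom Agilent 4×180K protein-binding microarrays. Before scanning, arrays were incubated 1 h with ligand-free nuclear receptor dimers, and binding was detected with antibodies against each partner (one per run). Binding z-scores use the random background probes as reference.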

Sequence	PBM binding z-score
TCATATAGGTAAAGGTGAAAGTAGAACGATATGA	3.29
CCGAGTAGGTTATGCGGCATTCAGGCAACGGTGA	0.802
TCAGCCAGGTGAAGGTAACTCAGGTACGCAGTCG	0.696
ACTAGCAGGCCAAGTTTGGGTTACTCAAACAAAG	-0.051
CCTCGGAGGAAAACAGGAGGTCAGAGCTGCCAGA	2.13
ATATGTTGGTTAGCTGGGGTCATTCAGACTAGGC	4.26
GCTTACGGGCCAAAGGTTATAGCATGAATAGAAT	4.59
GCTAGCAGGCCATTTGGGTCACTTAATGACGGGC	1.16
ATCGAAAGGTCGAAGGTGAGTAAACCCACCCGAA	4.88
TTACCAATGTGAAGGTCGTTGATCCCTCTGTAGA	1.3
TCATATAGGTTATACAGGTGAAAGTCGGCATCTA	2.99
AATACAGGGTCACTAGGCCAGAGCAGGTACGAAT	5.66
CCAGACAAGTGAAAGGTAACTCAGTCTGGTACGC	1.07
CCTACTGGGCCACGAAGGGTCATTGATTCAGTGA	3.68
CAGCTTAGGTCAGGGCCAGTATAGGAGGAACGTT	2.17
TCGCCTAGGTCATGCGGGCCAGTATAGTGTCGGC	3.47
ATCGAAAGGTCGAGGTGAGTAAAGAGAAAGGGAA	4.57
ATACCAAGGTGATCGTGAGGGCGTTGATACTAAC	0.489
CCTAATGGGCCATCAGGTCATTGATATCAACGTT	2.33
TAGCCTAGGTCATTCGGCCAGTATAGTACGCATC	3.48

Sequence	PBM binding z-score
TAAATGAGGTTATAAGATCAGGGAACGTTGCAAA	2.85
AGAATAAGGTTAAGATCAGGGAAACAGAATACAT	3.06
TAGCGTAGGTCATTCAGGGGCCAGTATAGAAAGC	4.19
TTTTGTAGATCAAGCAGGTTAAGAAAGCCTGAGT	0.567
ATCTCTAGGTAACCAAGTTCAGTGATTGCCGAAC	1
TCATATAGGTAGAAGGTGAAAGTCGGTGTGGTAA	3.46
ACAGACAGGTGATGAAGGTAATTCAGGCTATCAT	0.215
AGAACGAGGGAAATGAGTTGATAGCACGGGTGGC	-0.481
ACTTACGGGTCAACGAGGTTATAACACGCGTATA	5.9
ACAGACCGGTGATGAAGGTAACTCAGGCTATCAT	-0.318
AGAATGAGGTTATACGTAGATCATGGAAGAAAGT	3.28
TGAATGAGGTTGTAAGATCAGGGAACGTTGCAAA	0.282
ACTAGCAGGCCAAGTTTGGGACACTCAAACAAAG	-0.478
CGTCAAAGTTCAGGGTAACGTAACAGAAAGCAGC	3.48
ACAATTAGTTGAGACGAGGGCAACCGATAGGTTG	0.503
TCGAGTAGGTTAGTCGGGGCATTCAGCCAACATA	0.44
CAAACTCGGTCAAGGTCAAAGTCGGTTTGTGCCA	4.81
CCTACTGGGACATCAGGTCATTGATATCAACGTT	2.67
AGTCAAAGTTCAGGACGGGGTAACGTAAAGCACG	3.58
ATCTCTAGGTAAAGATAGTTTAGTGAATGCAAAT	0.104

What follows are sequences tested on PPARg:RXRa (NR concentration 180 nM, RXRa partner concentration 90 nM) in the same assay as above.
How it was run: as §1

Sequence	PBM binding z-score
TCATATAGGTAAAGGTGAAAGTAGAACGATATGA	4.62
CCGAGTAGGTTATGCGGCATTCAGGCAACGGTGA	0.774
TCAGCCAGGTGAAGGTAACTCAGGTACGCAGTCG	0.4
ACTAGCAGGCCAAGTTTGGGTTACTCAAACAAAG	-0.32
CCTCGGAGGAAAACAGGAGGTCAGAGCTGCCAGA	0.128
ATATGTTGGTTAGCTGGGGTCATTCAGACTAGGC	1.3
GCTTACGGGCCAAAGGTTATAGCATGAATAGAAT	8.48
GCTAGCAGGCCATTTGGGTCACTTAATGACGGGC	0.67
ATCGAAAGGTCGAAGGTGAGTAAACCCACCCGAA	4.96
TTACCAATGTGAAGGTCGTTGATCCCTCTGTAGA	-0.039
TCATATAGGTTATACAGGTGAAAGTCGGCATCTA	2.56
AATACAGGGTCACTAGGCCAGAGCAGGTACGAAT	7.53
CCAGACAAGTGAAAGGTAACTCAGTCTGGTACGC	1.42
CCTACTGGGCCACGAAGGGTCATTGATTCAGTGA	3.11
CAGCTTAGGTCAGGGCCAGTATAGGAGGAACGTT	0.606
TCGCCTAGGTCATGCGGGCCAGTATAGTGTCGGC	1.56
ATCGAAAGGTCGAGGTGAGTAAAGAGAAAGGGAA	3.27
ATACCAAGGTGATCGTGAGGGCGTTGATACTAAC	0.369
CCTAATGGGCCATCAGGTCATTGATATCAACGTT	1.5
TAGCCTAGGTCATTCGGCCAGTATAGTACGCATC	2.78

Sequence	PBM binding z-score
TAAATGAGGTTATAAGATCAGGGAACGTTGCAAA	2.1
AGAATAAGGTTAAGATCAGGGAAACAGAATACAT	1.75
TAGCGTAGGTCATTCAGGGGCCAGTATAGAAAGC	1.8
TTTTGTAGATCAAGCAGGTTAAGAAAGCCTGAGT	-0.416
ATCTCTAGGTAACCAAGTTCAGTGATTGCCGAAC	0.254
TCATATAGGTAGAAGGTGAAAGTCGGTGTGGTAA	5.61
ACAGACAGGTGATGAAGGTAATTCAGGCTATCAT	0.583
AGAACGAGGGAAATGAGTTGATAGCACGGGTGGC	0.813
ACTTACGGGTCAACGAGGTTATAACACGCGTATA	5.93
ACAGACCGGTGATGAAGGTAACTCAGGCTATCAT	0.549
AGAATGAGGTTATACGTAGATCATGGAAGAAAGT	2.34
TGAATGAGGTTGTAAGATCAGGGAACGTTGCAAA	-0.0383
ACTAGCAGGCCAAGTTTGGGACACTCAAACAAAG	0.0502
CGTCAAAGTTCAGGGTAACGTAACAGAAAGCAGC	3.14
ACAATTAGTTGAGACGAGGGCAACCGATAGGTTG	0.794
TCGAGTAGGTTAGTCGGGGCATTCAGCCAACATA	-0.224
CAAACTCGGTCAAGGTCAAAGTCGGTTTGTGCCA	4.76
CCTACTGGGACATCAGGTCATTGATATCAACGTT	2.46
AGTCAAAGTTCAGGACGGGGTAACGTAAAGCACG	4.9
ATCTCTAGGTAAAGATAGTTTAGTGAATGCAAAT	0.777
